Values joined by “and” are separate entries in the source; they are usually repeats but may differ in a detail not shown here. Equal entries are not always repeated. Inconclusive results are not listed. Where a structure was tested more than once in an assay, its records may differ in their call. Active and inactive are the calls of the source. Unless noted, calls follow the shape of the dose curve; as a rule, active = well fitted cell-killing curve with a large enough effect in the repeat runs; inconclusive = weak or mixed curves, or effect the other way; inactive = no such curve, though single readings can be large or run the other way.
Potency is read from the fitted curve at half-maximal effect.

The first assay can be described thus: qHTS assay to identify small molecule agonists of the NFkB signaling pathway - cell viability counter screen (AID 1159515; calls by dose curve; also: nearly all actives have a fitted effect of over 55% in size). The note with it: NFkB-bla ME-180 viability, CellTiter-Glo luminescence, 5 h; series mostly up to 61 µM. An outline of the steps: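 Using the same wells as the NFkB reporter read, ME-180 NFkB-bla cells given compounds for 5 hr were assessed for viability via CellTiter-Glo, with luminescence taken after a 30 min room-temperature incubation.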
(In qHTS, concentration-response curves come from the screen itself.)
For `CCCCN(CCCC)C(=S)[S-].CCCCN(CCCC)C(=S)[S-].[Zn+2]`, the Potency result was “inactive”.
For `CC(C)OC(=O)C(O)(c1ccc(Cl)cc1)c1ccc(Cl)cc1`, the Potency was 49 µM (active).
Still for that read-out and setting: next, `COC(=O)N(C(=O)N1CO[C@@]2(C(=O)OC)Cc3cc(Cl)ccc3C2=N1)c1ccc(OC(F)(F)F)cc1`: “inactive”.

The nature of the next assay: qHTS assay to identify small molecule antagonists of the retinoid-related orphan receptor gamma (ROR-gamma) signaling pathway - cell viability counter screen (AID 1159520). Also: nearly all actives have a fitted effect of over 50% in size. The note with it: Tet-on RORgamma CHO cells viability, ATP luminescence, 16 h; series mostly up to 92.4 µM. An outline of the steps: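 Tet-on ROR gamma CHO cells (1,000/well) were plated 4 hr, given compounds in DMSO for 2 hr at 37 C, then induced with 1 uM final doxycycline for 16 hr. Viability was read as ATP by CellTiter-Glo luminescence after 30 min.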
Regarding `CCCSP(=O)(OCC)SCCC`, the Potency result is “inactive”.
Regarding `CCCCCCCCCCCCCCCCCCn1cc[n+](C)c1`, the Potency was 60.8 µM (active).
Take `C[C@@H]1CC[C@@]2(OC1)O[C@H]1[C@@H](O)[C@H]3[C@@H]4CC[C@H]5C[C@@H](O[C@@H]6O[C@H](CO)[C@H](O[C@@H]7O[C@H](CO)[C@@H](O)[C@H](O[C@@H]8OC[C@@H](O)[C@H](O)[C@H]8O)[C@H]7O[C@@H]7O[C@H](CO)[C@@H](O)[C@H](O[C@@H]8O[C@H](CO)[C@@H](O)[C@H](O)[C@H]8O)[C@H]7O)[C@H](O)[C@H]6O)[C@H](O)C[C@]5(C)[C@H]4CC[C@]3(C)[C@H]1[C@@H]2C`: the Potency is 10.3 µM (active).
Same read-out and setting: under `CC(C)CC(C)Nc1ccc(Nc2ccccc2)cc1` (stereo not drawn) stands 67.4 µM (active); under `CC1(c2ccc(Oc3ccccc3)cc2)OC(=O)N(Nc2ccccc2)C1=O` (stereo not drawn), 54.8 µM (active).
Consider `COc1cc(C=O)cc2c1[C@H](COC(N)=O)[C@]1(OC(C)=O)ON2C[C@H]2[C@@H]1N2C(C)=O`, for which the Potency entry is “inactive”.
The same measure, in the same setting: under `C[C@H]1O[C@@H](O[C@H]2[C@@H](O)C[C@H](O[C@H]3[C@@H](O)C[C@H](O[C@H]4CC[C@@]5(C)[C@H](CC[C@@H]6[C@@H]5CC[C@]5(C)[C@@H](C7=CC(=O)OC7)CC[C@]65O)C4)O[C@@H]3C)O[C@@H]2C)C[C@H](O)[C@@H]1O` stands “inactive”; under `CN(C)c1ccc(N=Nc2ccccc2)cc1`, “inactive”; under `COc1ccc(OC)c(CC(C)N)c1` (stereo not drawn), “inactive”.
With `CCOP(=O)(NC(C)C)Oc1ccc(SC)c(C)c1` (stereo not drawn), the Potency entry is “inactive”.
Still for that read-out and setting: under `CCCCCCCCCCCCCN1CC(C)OC(C)C1` (stereo not drawn) stands “inactive”; under `C=CC(=O)OCCCCOC(=O)C=C`, 19.3 µM (active).
Take `Clc1ccc(C(c2ccc(Cl)cc2)C(Cl)(Cl)Cl)cc1`: the Potency was 61.6 µM (active) and inactive.
The same measure, in the same setting: next, `CCc1nn(C)c(C(=O)NCc2ccc(C(C)(C)C)cc2)c1Cl`: 21.7 µM (active); `Nc1ccccc1C(=O)OC/C=C/c1ccccc1`: “inactive”; `O=c1c(C2CC(c3ccc(-c4ccc(Br)cc4)cc3)Cc3ccccc32)c(O)sc2ccccc12` (stereo not drawn): “inactive”.
Still for that read-out and setting: next, `CC[C@H](C)[C@H]1O[C@]2(C=C[C@@H]1C)C[C@@H]1C[C@@H](C/C=C(\C)[C@@H](O[C@H]3C[C@H](OC)[C@@H](O[C@H]4C[C@H](OC)[C@@H](O)[C@H](C)O4)[C@H](C)O3)[C@@H](C)/C=C/C=C3\CO[C@@H]4[C@H](O)C(C)=C[C@@H](C(=O)O1)[C@]34O)O2`: 25.6 µM (active).
The same measure, in the same setting: under `CN(C)C(=S)S` stands 6.11 µM (active); under `Oc1ccc(C(=C(Cl)Cl)c2ccc(O)cc2)cc1`, “inactive”.
Take `COP(=O)(OC)SCn1c(=O)oc2cc(Cl)cnc21`: the Potency result is “inactive”.
On the same count and under the same terms, under `CC(C)C1CCC(Cc2ccc(Cl)cc2)C1(O)Cn1cncn1` (stereo not drawn) stands 60.5 µM (active).
`CCCOCC(=Nc1ccc(Cl)cc1C(F)(F)F)n1ccnc1`: the Potency is 61.1 µM (active).
Regarding `O=C(CCl)Nc1ccccc1`, the Potency is 27.3 µM (active).
Still for that read-out and setting: under `N#CSCSC#N` stands 15.7 µM (active) and 4.28 µM (active).
Still for that read-out and setting: under `COC12CC[C@@]3(C[C@@H]1C(C)(O)C(C)(C)C)[C@H]1Cc4ccc(O)c5c4[C@@]3(CCN1CC1CC1)[C@H]2O5` (stereo partly drawn) stands 60.7 µM (active); under `O=c1ssc(Cl)c1Cl`, 15.4 µM (active); under `CCN(CC)c1c([N+](=O)[O-])cc(C(F)(F)F)c(N)c1[N+](=O)[O-]`, “inactive”.
Still for that read-out and setting: next, `C[C@H]1CC[C@@H]2[C@@H](C)[C@H]3[C@H](C[C@H]4[C@@H]5CC=C6CC(O[C@@H]7O[C@H](CO)[C@H](O)[C@H](O[C@@H]8O[C@H](CO)[C@@H](O)[C@H](O)[C@H]8O)[C@H]7O[C@H]7O[C@@H](C)[C@H](O)[C@@H](O)[C@H]7O)CC[C@]6(C)[C@H]5CC[C@]34C)N2C1` (stereo partly drawn): 28.2 µM (active); `C[C@@H]1O[C@@H](O[C@H]2C[C@@H](O)[C@]3(CO)[C@H]4[C@H](O)C[C@]5(C)[C@@H](C6=CC(=O)OC6)CC[C@]5(O)[C@@H]4CC[C@]3(O)C2)[C@H](O)[C@H](O)[C@H]1O`: “inactive”; `CCOC(=O)OC1=C(c2cc(C)ccc2C)C(=O)NC12CCC(OC)CC2` (stereo not drawn): “inactive”.

(Values after PubChem BioAssay (Tox21).)
